From PubChem BioAssay (NCATS)
“And” between values parts separate entries of the source, which are not always exact repeats. Equal values may be shown once. Results filed as inconclusive are left out. The source made the active and inactive calls. Calls come from the whole dose curve; as a rule, active = well fitted curve in the direction sought with a large enough effect; inconclusive = small, poorly fitted or top-dose-only effect, or another doubt; inactive = no such curve, though single readings can be large; an effect the other way counts as inactive or inconclusive. *1 amine or outer side, *2 acyl side, *3 side chain or, on linkers, in order; H or OH if unused. Where a SMILES comes first, the peptide text is derived from it. Bridges are numbered along the chain shown (N, C = ends). X6 = O=C(CCC[*:2])[*:1]

Key:
CRL-7250 = normal cell line; assay: Cytotoxic Profiling of Annotated Libraries Using Quantitative High-Throughput Screening (AID 1296008); settings: Five cell lines viability, CellTiter-Glo ATP luminescence, 48-72 h; max response: stronger effect = lower value; note: nearly all actives have a fitted effect of over 60% in size; note: potency is the fitted concentration of half-maximal effect
Outline: (§1)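 Cytotoxicity was measured as CellTiter-Glo ATP luminescence, read after 10 min at room temperature. Compound treatment of the cells lasted 48 or 72 hr at 37 degrees Celsius in a qHTS format.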

HEK293 = assay: as above; settings: Five cell lines viability, CellTiter-Glo ATP luminescence, 48-72 h; max response: stronger effect = lower value
Outline: as §1

HaCat [1] = assay: as above; settings: Five cell lines viability, CellTiter-Glo ATP luminescence, 48-72 h; max response: stronger effect = lower value
Outline: as §1

KB-3-1 = assay: as above; settings: Five cell lines viability, CellTiter-Glo ATP luminescence, 48-72 h; max response: stronger effect = lower value
Outline: as §1

NIH3T3 [2] = assay: as above; settings: Five cell lines viability, CellTiter-Glo ATP luminescence, 48-72 h; max response: stronger effect = lower value
Outline: as §1

HEK293T = assay: qHTS assay to identify novel small-molecules to repurpose for Merkel cell carcinoma treatment (AID 1296009); settings: MCC and control cell lines, CellTiter-Glo viability, 72 h; series mostly up to 44.8 µM; note: nearly all actives have a fitted effect of over 60% in size
Outline: (§2)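 Cell viability measured by CellTiter-Glo following 72 hr compound treatment at 37 degree celsius, with NPC and MIPE libraries tested in 8- and 11-point concentration series.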

NIH3T3 [3] = assay: as above; settings: MCC and control cell lines, CellTiter-Glo viability, 72 h; at 44.8 µM (top of the series) unless noted
Outline: as §2

C33A = assay: Primary qHTS to identify gynecologic anti-cancer compounds using libraries of approved drugs and bioactive compounds (AID 1345084); settings: Gynecologic cancer cell panel viability, ATPlite luminescence, 48 h; series mostly up to 57.5 µM; note: nearly all actives have a fitted effect of over 55% in size
Outline: (§3)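 Cell viability after 48 h drug treatment, ATPlite luminescence readout; five doses.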

CAOV3 = assay: as above; settings: Gynecologic cancer cell panel viability, ATPlite luminescence, 48 h; series mostly up to 57.5 µM
Outline: as §3

CASKI = assay: as above; settings: Gynecologic cancer cell panel viability, ATPlite luminescence, 48 h; series mostly up to 57.5 µM
Outline: as §3

Es-2 = assay: as above; settings: Gynecologic cancer cell panel viability, ATPlite luminescence, 48 h; series mostly up to 57.5 µM
Outline: as §3

HeLa = assay: as above; settings: Gynecologic cancer cell panel viability, ATPlite luminescence, 48 h; series mostly up to 57.5 µM
Outline: as §3

HACAT [4] = assay: qHTS assay to identify novel small-molecules to repurpose for Merkel cell carcinoma treatment (AID 1296009); settings: MCC and control cell lines, CellTiter-Glo viability, 72 h; at 44.8 µM (top of the series) unless noted; note: nearly all actives have a fitted effect of over 60% in size
Outline: as §2

MCC-13 = assay: as above; settings: MCC and control cell lines, CellTiter-Glo viability, 72 h; series mostly up to 46 µM
Outline: as §2

MCC-26 = assay: as above; settings: MCC and control cell lines, CellTiter-Glo viability, 72 h; series mostly up to 46 µM
Outline: as §2

MKL-1 = assay: as above; settings: MCC and control cell lines, CellTiter-Glo viability, 72 h; series mostly up to 46 µM
Outline: as §2

MKL-2 = assay: as above; settings: MCC and control cell lines, CellTiter-Glo viability, 72 h; series mostly up to 46 µM
Outline: as §2

UISO = assay: as above; settings: MCC and control cell lines, CellTiter-Glo viability, 72 h; series mostly up to 46 µM
Outline: as §2

WaGa = assay: as above; settings: MCC and control cell lines, CellTiter-Glo viability, 72 h; series mostly up to 46 µM
Outline: as §2
% is set by controls: 0 for no effect and ±100 for the full control effect.

CC1(C)CCCC2(C)C(CO)C3CCC2C31 (centres undefined)
inactive: max response (CRL-7250) -0.786% | outcome (HEK293) | max response (HaCat [1]) 0.929% | outcome (KB-3-1) | outcome (NIH3T3 [2]) | Potency (HEK293T) | outcome (NIH3T3 [3]) | Potency (C33A) | Potency (CAOV3) | Potency (CASKI) | Potency (Es-2) | Potency (HeLa)

CC[C@H](C)[C@@H]1NC(=O)[C@H](Cc2ccc(OC)cc2)NC(=O)CCCSC[C@@H](C(=O)N2CCC[C@H]2C(=O)N[C@@H](CC(C)C)C(=O)NCC(N)=O)NC(=O)[C@H](CC(N)=O)NC(=O)[C@H](CCC(N)=O)NC1=O (Y(Me)IQNCPLG-NH2; linker N-5 via X6)
inactive: max response (CRL-7250) -0.379% | outcome (HEK293) | max response (HaCat [1]) -67.2% | outcome (KB-3-1) | outcome (NIH3T3 [2]) | Potency (HEK293T) | outcome (NIH3T3 [3]) | Potency (C33A) | Potency (CAOV3) | Potency (CASKI) | Potency (Es-2) | Potency (HeLa)

COCC(=O)N1CCc2cc(-c3csc(NC(=O)c4cc(OC)cc(OC)c4)n3)ccc21
inactive: outcome (CRL-7250) | outcome (HEK293) | max response (HaCat [1]) -4% | outcome (KB-3-1) | outcome (NIH3T3 [2]) | Potency (HEK293T) | outcome (NIH3T3 [3]) | Potency (C33A) | Potency (CAOV3) | Potency (CASKI) | Potency (Es-2) | Potency (HeLa)

C[C@@H]1O[C@@H](O[C@H]2[C@H](O[C@H]3[C@H](O[C@H]4CC[C@@]5(C=O)C(CC[C@]6(C)C5CC=C5C7CC(C)(C)C[C@@H](O)[C@]7(C)CC[C@]56C)C4(C)C)O[C@H](C(=O)O)[C@@H](O)[C@@H]3O)OC[C@@H](O)[C@@H]2O)[C@H](O)[C@H](O)[C@H]1O (some centres undefined)
inactive: outcome (CRL-7250) | outcome (HEK293) | max response (HaCat [1]) -16.7% | max response (KB-3-1) 7.57% | outcome (NIH3T3 [2]) | outcome (HEK293T) inactive [at 9.27 µM] | outcome (NIH3T3 [3]) inactive [at 9.27 µM] | activity change, negative = cytotoxicity (C33A) 7.86% [at 11.6 µM] | activity change, negative = cytotoxicity (CAOV3) 38.3% [at 11.6 µM] | activity change, negative = cytotoxicity (CASKI) 0.905% [at 11.6 µM] | activity change, negative = cytotoxicity (Es-2) 9.36% [at 11.6 µM] | activity change, negative = cytotoxicity (HeLa) 2.37% [at 11.6 µM]

c1ccc(Cc2ncc3c(n2)CCNCC3)cc1
inactive: max response (CRL-7250) -2.57% | outcome (HEK293) | max response (HaCat [1]) -4.11% | max response (KB-3-1) 0.381% | outcome (NIH3T3 [2]) | Potency (HEK293T) | outcome (NIH3T3 [3]) | Potency (C33A) | Potency (CAOV3) | Potency (CASKI) | Potency (Es-2) | Potency (HeLa)

CC(/C=C/C1(O)C(C)CC(O)CC1(C)C)OC1OC(CO)C(O)C(O)C1O (centres undefined)
inactive: max response (CRL-7250) 1.42% | outcome (HEK293) | max response (HaCat [1]) -9.66% | outcome (KB-3-1) | outcome (NIH3T3 [2]) | Potency (HEK293T) | outcome (NIH3T3 [3]) | Potency (C33A) | Potency (CAOV3) | Potency (CASKI) | Potency (Es-2) | Potency (HeLa)

CC(=O)O[C@H](C[C@@H](C)[C@H]1C(=O)[C@H](O)[C@@]2(C)[C@@H]3CCC4C(C)(C)[C@@H](O[C@@H]5OC[C@H](O)[C@H](O)[C@H]5O)CC[C@@]45C[C@@]35CC[C@]12C)[C@@H]1OC1(C)C (some centres undefined)
inactive: max response (CRL-7250) 0.817% | outcome (HEK293) | max response (HaCat [1]) 2.98% | outcome (KB-3-1) | outcome (NIH3T3 [2]) | Potency (HEK293T) | outcome (NIH3T3 [3]) inactive [at 17.4 µM] | Potency (C33A) | Potency (CAOV3) | Potency (CASKI) | Potency (Es-2) | Potency (HeLa)

CC(=O)OC[C@]1(O)[C@H]2[C@H](OC(=O)CC(C)C)OC=C(CO[C@@H]3O[C@H](CO)[C@@H](O)[C@H](O)[C@H]3O)[C@H]2C[C@@H]1O
inactive: outcome (CRL-7250) | outcome (HEK293) | max response (HaCat [1]) -3.61% | outcome (KB-3-1) | outcome (NIH3T3 [2]) | Potency (HEK293T) | outcome (NIH3T3 [3]) inactive [at 17.4 µM] | Potency (C33A) | Potency (CAOV3) | Potency (CASKI) | Potency (Es-2) | Potency (HeLa)

CC1CCCC2OC2C(=O)c2c(O)cc(O)cc2CC(=O)O1 (centres undefined)
inactive: max response (CRL-7250) -0.57% | outcome (HEK293) | max response (HaCat [1]) -2.51% | max response (KB-3-1) 3.41% | outcome (NIH3T3 [2]) | Potency (HEK293T) | outcome (NIH3T3 [3]) | Potency (C33A) | Potency (CAOV3) | Potency (CASKI) | Potency (Es-2) | Potency (HeLa)

C[C@@H]1O[C@@H](O[C@@H]2[C@@H](O)[C@@H](O)[C@H](O[C@@H]3[C@@H](O)[C@@H](O[C@]4(CO)O[C@H](CO)[C@@H](O)[C@@H]4OC(=O)/C=C/c4ccc(O)cc4)O[C@H](CO)[C@H]3OC(=O)/C=C/c3ccc(O)cc3)O[C@H]2C)[C@H](O)[C@H](O)[C@H]1O
inactive: max response (CRL-7250) -4.29% | outcome (HEK293) | max response (HaCat [1]) 1.83% | outcome (KB-3-1) | outcome (NIH3T3 [2]) | outcome (HEK293T) inactive [at 9.27 µM] | outcome (NIH3T3 [3]) inactive [at 9.27 µM] | activity change, negative = cytotoxicity (C33A) 0.544% [at 11.6 µM] | activity change, negative = cytotoxicity (CAOV3) 16.9% [at 11.6 µM] | activity change, negative = cytotoxicity (CASKI) -0.379% [at 11.6 µM] | activity change, negative = cytotoxicity (Es-2) 1.92% [at 11.6 µM] | activity change, negative = cytotoxicity (HeLa) 11% [at 11.6 µM]

CC(=O)OC(C)OC(=O)C(C)c1ccc(-c2ccccc2)c(F)c1 (centres undefined)
inactive: max response (CRL-7250) -4.19% | max response (HEK293) -11.4% | outcome (HaCat [1]) | max response (KB-3-1) 1.74% and -23.2% | outcome (NIH3T3 [2]) | outcome (HACAT [4]) | outcome (MCC-13) | outcome (MCC-26) | outcome (MKL-1) | outcome (MKL-2) | outcome (NIH3T3 [3]) | outcome (UISO) | outcome (WaGa) | Potency (C33A) | Potency (CAOV3) | Potency (CASKI) | Potency (Es-2) | Potency (HeLa)

C=C1CCC2C(C)(C(=O)O)CC(O)CC2(C)C1CC/C(C)=C/C(=O)O (centres undefined)
inactive: max response (CRL-7250) -3.85% | outcome (HEK293) | max response (HaCat [1]) 3.69% | max response (KB-3-1) 5.42% | outcome (NIH3T3 [2]) | Potency (HEK293T) | outcome (NIH3T3 [3]) | Potency (C33A) | Potency (CAOV3) | Potency (CASKI) | Potency (Es-2) | Potency (HeLa)

CN(NC(=O)CC(=O)NN(C)C(=S)c1ccccc1)C(=S)c1ccccc1
inactive: outcome (HaCat [1]) | outcome (HACAT [4]) | Potency (CASKI) | Potency (Es-2) | Potency (HeLa)
active: Potency (CRL-7250) 66 nM | Potency (HEK293) 11.6 nM and 13.2 nM | Potency (KB-3-1) 36.6 nM | Potency (NIH3T3 [2]) 51.7 nM and 26.3 nM
